From PubChem BioAssay
Shown are actives, neighbours in structure and some others; about 7.1% of the full set was active somewhere.
MCF10A rereplic = induces DNA re-replication in MCF 10a normal breast cells; MCF 10A DNA re-replication, Hoechst nuclear intensity, 48 h; Potency, µM (top dose mostly 46.1 µM), without a hit: at the top dose activity, positive = re-replication, usual class: activators; 2.9% of 350,000 active; further: % of control where 0% means no effect; nearly all actives have a fitted effect of over 50% in size
SW480 rerep = induces DNA re-replication in SW480 colon adenocarcinoma cells; SW480 DNA re-replication, Hoechst DNA content imaging, 48 h; Potency, µM (doses to about 46.1 µM), for inactives: at the highest dose re-replication activation, hits mostly activators; 1.8% of 340,000 active; AID 624297; further: % of control where 0% means no effect; nearly all actives have a fitted effect of over 55% in size
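Treated cells incubate 48 hr (37 C, 5% CO2), are stained 40 min with Hoechst, and nuclear fluorescence is enumerated; a rise in nuclei with high DNA signal marks re-replication.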
ELG1 genotox = genotoxicity induction in ELG1-luciferase HEK293T cells; HEK293T ELG1-luciferase reporter, luminescence, 16 h; Potency, µM (doses to about 46 µM), for inactives: at the top dose activity change, positive = activation, usual class: activators; 1.3% of 330,000 active; further: % of control where 0% means no effect; nearly all actives have a fitted effect of over 60% in size
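Reporter readout depends on ELG1 protein level, which increases with genetic stress. After 16 hr compound exposure at 37 °C, luciferase activity was quantified using ONE-Glo.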
ELG1 repair inh = inhibitors of ELG1-dependent DNA repair in HEK293T cells; HEK293T ELG1-luciferase reporter, luminescence, 16 h; DNA damage induced by 5-fluorouridine; Potency, µM (doses to about 46.1 µM), for inactives: at the highest dose activity change, negative = inhibition, most hits filed as inhibitors; 2.3% of 330,000 active; AID 504467; further: on the % scale 0 is the no-effect control and ±100 the full control effect; nearly all actives have a fitted effect of over 55% in size
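Overnight (16 hr) co-exposure of 2,000 cells/well to 5-fluorouridine and compound at 37 °C preceded detection. Luciferase was quantified via ONE-Glo luminescence; loss of signal denotes inhibition.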
p53 reactivation = restores transcriptional activity of mutant p53 | Potency, µM (highest dose often 92.2 µM), for inactives: top-dose activity change, positive = activation, most hits filed as activators | AID 504706 | 0.063% of 320,000 active | H1299 p53-A138V BP100-luciferase reporter, luminescence, 24 h; further: % of control where 0% means no effect; nearly all actives have a fitted effect of over 45% in size
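H1299 (p53-null), stable ts p53-A138V + BP100-Luc; 1000 cells/well, Opti-MEM/10% FBS; cpd 4 pt, 1:5; 24 h, 37 deg C, 5% CO2; detection reagent 10 min RT; luminescence.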
AT treatment = candidate therapy for ataxia-telangiectasia; F2112 A-T fibroblasts, KAP-1 phosphorylation AlphaLISA; neocarzinostatin DNA damage 30 min before lysis; Potency, µM (top dose mostly 57.5 µM), for the others: at the highest dose activation, usual class: activators; 0.19% of 320,000 active; further: % of control where 0% means no effect; nearly all actives have a fitted effect of over 45% in size
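ATM-like activity read as KAP-1 phosphorylation via AlphaLISA donor/acceptor antibody pairs after lysis and 6 hr at 25C. Cells were ATM-null patient fibroblasts (F2112, hTERT), dosed 60 min, then exposed to the DSB inducer NCS for 30 min.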
An asterisk follows results filed as active; [ ] = remark or other dose. The call rests on the fitted dose curve; in most records, active means well fitted curve in the direction sought with a large enough effect; inconclusive means small, poorly fitted or top-dose-only effect, or another doubt; inactive means no such curve, though single readings can be large; an effect the other way counts as inactive or inconclusive. Potency means the concentration at half of the fitted maximal effect.

How did Cc1ccc2nc3c(cc(C#N)c(=N)n3CC3CCCO3)c(=O)n2c1 (stereo unspecified) do in these assays?
ELG1 genotox: 2.1%; ELG1 repair inh: 14.1%; p53 reactivation: inconclusive; AT treatment: -6.3%

What do the screens show for `C=CCc1ccc(OCc2ccc(C(=O)OC)o2)c(OC)c1`?
MCF10A rereplic: 1.2%; SW480 rerep: -0.7%; ELG1 genotox: 10.3µM*; ELG1 repair inh: inconclusive; p53 reactivation: 12.5%; AT treatment: 1.7%

Results for COc1cccc2cc(C(=O)NCc3ccco3)c(=Nc3ccc(C(=O)O)cc3)oc12 ?
MCF10A rereplic: inconclusive; SW480 rerep: inconclusive; ELG1 genotox: 20.6µM*; ELG1 repair inh: inconclusive; p53 reactivation: inconclusive; AT treatment: 1.6%

Results for CC(C)Cc1ccc(C(C)NC(=O)Cc2ccc(S(=O)(=O)N3CCOCC3)s2)cc1 (stereo unspecified) ?
MCF10A rereplic: 24.5%; SW480 rerep: -3.6%; ELG1 genotox: 15.6%; ELG1 repair inh: inconclusive; p53 reactivation: 7.3%; AT treatment: 2.2%

Results for O=[N+]([O-])c1cc(-c2nnc(Nc3ccc(O)cc3)c3ccccc23)ccc1N1CCOCC1 ?
MCF10A rereplic: 13.8%; SW480 rerep: 11.9%; ELG1 genotox: -11.8%; ELG1 repair inh: 18.4µM*; p53 reactivation: -18.8%; AT treatment: -2.3%

What do the screens show for `C=C(C)COc1ccc(-c2nc(N)nc(C(F)(F)F)c2-c2ccc(OC)cc2)c(O)c1`?
MCF10A rereplic: 2.59µM*; SW480 rerep: 20.6µM*; ELG1 genotox: -4.0%; ELG1 repair inh: inconclusive; p53 reactivation: 10.4%; AT treatment: 10.2%

What do the screens show for `O=C(NC(C(=O)c1ccccc1)N1CCCCCC1)c1ccco1` (stereo unspecified)?
MCF10A rereplic: 0.7%; SW480 rerep: -5.2%; ELG1 genotox: 2.4%; ELG1 repair inh: 8.7%; p53 reactivation: 0.1%; AT treatment: 1.7%

How did Cc1ccc(/C=C2\SC(=S)N(C3CCS(=O)(=O)C3)C2=O)o1 (stereo unspecified) do in these assays?
MCF10A rereplic: 0.8%; SW480 rerep: 16.4µM*; ELG1 genotox: -15.3%; ELG1 repair inh: inconclusive; p53 reactivation: 9.4%; AT treatment: -4.2%

How did Cc1nc2c(C(=O)NCc3ccc4c(c3)OCO4)cnn2c(C)c1Cc1ccc(F)cc1Cl do in these assays?
MCF10A rereplic: inconclusive; SW480 rerep: 15.2%; ELG1 genotox: -10.0%; ELG1 repair inh: 20.6µM*; p53 reactivation: -2.7%; AT treatment: 6.6%

Results for O=c1c2ccccc2oc2cc(-c3ccc(CN4CCOCC4)cc3)ccc12 ?
MCF10A rereplic: inconclusive; SW480 rerep: -11.2%[9.22 µM]; ELG1 genotox: -10.0%; ELG1 repair inh: inconclusive; p53 reactivation: inconclusive; AT treatment: inconclusive

How did CCN1c2ccccc2NC2C1C(C(C)=O)C(=O)N2c1ccc(Cl)cc1 (stereo unspecified) do in these assays?
MCF10A rereplic: 2.91µM*; SW480 rerep: 4.61µM*; ELG1 genotox: -1.3%; ELG1 repair inh: -13.2%; p53 reactivation: 7.2%; AT treatment: 19.2%

Results for Cc1cc(NCCOCCO)n2ncc(-c3ccc(Cl)cc3)c2n1 ?
MCF10A rereplic: inconclusive; SW480 rerep: 17.0%; ELG1 genotox: inconclusive; ELG1 repair inh: inconclusive; p53 reactivation: 39.8µM*; AT treatment: 20.6%

Results for O=C(CCNC(=O)OCC1c2ccccc2-c2ccccc21)NOCc1ccccc1 ?
MCF10A rereplic: -0.2%; SW480 rerep: inconclusive; ELG1 genotox: 7.0%; ELG1 repair inh: 3.6%; p53 reactivation: -2.3%; AT treatment: 9.0%[11.5 µM]

How did COc1ccc(/C=C2\SC(=NCc3ccccc3)N(Cc3ccccc3)C2=O)cc1OC do in these assays?
MCF10A rereplic: -5.2%; SW480 rerep: -11.1%; ELG1 genotox: 3.2%; ELG1 repair inh: 13µM*; p53 reactivation: -3.5%; AT treatment: 0.7%

What do the screens show for `Cc1ccc(C)c(Cn2nnc3c(=O)[nH]c(C4CCCN(S(=O)(=O)Cc5ccccc5)C4)nc32)c1` (stereo unspecified)?
MCF10A rereplic: -16.2%; SW480 rerep: -13.4%; ELG1 genotox: -5.3%; ELG1 repair inh: 5.3%; p53 reactivation: -1.7%; AT treatment: 14.1%

How did Cc1c(C(=O)N(CCC#N)c2ccccc2)sc2nc3n(c(=O)c12)CCCC3 do in these assays?
MCF10A rereplic: 4.6%; SW480 rerep: 0.0%; ELG1 genotox: 0.0%; ELG1 repair inh: -0.3%; p53 reactivation: -0.1%; AT treatment: -0.5%

What do the screens show for `O=C(CCc1ccc(O)cc1)c1c(O)cc(O)cc1O`?
MCF10A rereplic: 19.8%; SW480 rerep: -13.7%[9.22 µM]; ELG1 genotox: 1.1%; ELG1 repair inh: 9.1%; p53 reactivation: 8.2%; AT treatment: 28.2µM*

Results for O=C1OCC/C1=C\c1ccc2c(c1)OCO2 ?
MCF10A rereplic: 8.3%; SW480 rerep: 9.8%; ELG1 genotox: -8.6%; ELG1 repair inh: inconclusive; p53 reactivation: 7.4%; AT treatment: -8.5%

What do the screens show for `COc1ccc(N2CCN(CNC(=O)c3ccccc3)CC2)cc1`?
MCF10A rereplic: 0.92µM*; SW480 rerep: -1.0%; ELG1 genotox: 0.4%; ELG1 repair inh: -2.6%; p53 reactivation: -5.2%; AT treatment: -8.0%

How did COc1ccc(C(=O)Oc2c(CN3CCOCC3)cc(Cl)c3cccnc23)cc1OC do in these assays?
MCF10A rereplic: 1.9%; SW480 rerep: -14.7%

Results for CC1=C(C(=O)OCc2ccccc2)C(c2cccc3ccccc23)NC(=O)N1CCCC(=O)O (stereo unspecified) ?
MCF10A rereplic: 2.7%; SW480 rerep: -10.3%; ELG1 genotox: 4.1%; ELG1 repair inh: 12.5%; p53 reactivation: -6.8%; AT treatment: 14.1%

Results for COc1ccccc1-c1cc(C(=O)N/N=C/c2cccs2)c2ccccc2n1 ?
MCF10A rereplic: 14.1µM*; SW480 rerep: 6.9%; ELG1 genotox: -6.2%; ELG1 repair inh: -13.3%; p53 reactivation: -4.3%; AT treatment: 1.6%

Results for Cc1ccccc1C(=O)NC(=S)Nc1ccccc1C(F)(F)F ?
MCF10A rereplic: -0.7%; SW480 rerep: 8.8%; ELG1 genotox: 2.4%; ELG1 repair inh: -16.6%; p53 reactivation: 7.2%; AT treatment: -1.4%

What do the screens show for `O=C(Nc1ccc(N2CCCC2)cc1)c1cccc(F)c1`?
MCF10A rereplic: 20.6%; SW480 rerep: 4.3%; ELG1 genotox: 0.366µM*; ELG1 repair inh: inconclusive; p53 reactivation: 35.5%; AT treatment: -4.7%

How did COc1cc(/C=C2\C(=O)N(c3ccccc3)N=C2C)ccc1Oc1ccc([N+](=O)[O-])cc1[N+](=O)[O-] do in these assays?
MCF10A rereplic: 9.2µM*; SW480 rerep: -118.3%; ELG1 genotox: 2.3%; ELG1 repair inh: inconclusive; p53 reactivation: 17.5%; AT treatment: 0.2%
